Bioassay records (PubChem BioAssay)
Pol iota inh = inhibitors of human DNA polymerase iota; hit rate 1% among 390,000; Potency, µM (top dose mostly 115 µM), actives largely listed as inhibitors; Q9UNA4; Pol iota fluorescent replication assay, 10 min
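Fluorescent replication assay read twice, at 0 min and 10 min after adding 50 nM (final) substrate. Enzyme (10 nM) and compounds were first incubated 15 min at room temperature; enzyme-free buffer wells were negative controls.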
Pol beta inh = blocks human DNA polymerase beta activity. P06746. Pol beta primer extension/strand displacement, fluorescence kinetic. Potency, µM (titrated, usually from 114 µM), actives largely listed as inhibitors. hit rate 1.3% among 340,000. AID 485314
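10 nM enzyme + cpd, 15 min RT; start with substrate 50 nM final; read 0 min and after 10 min RT. Corrected, normalized data; 4-parameter Hill curve fit.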
Pol kappa inh-1 = DNA polymerase kappa (human) inhibition; Q9UBT6; purified Pol kappa, fluorescent DNA synthesis assay, 10 min; Potency, µM (top dose mostly 107 µM), usual class: inhibitors; hit rate 0.53% among 400,000; AID 588579
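First, compounds were pin-transferred onto 10 nM Pol kappa. After 15 min at room temperature, substrate was added to 50 nM final. Fluorescence was then measured kinetically at 0 and 10 min.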
FEN1 inh = inhibitors of human flap endonuclease 1 | P39748 | Recombinant FEN1 flap cleavage, fluorescence, 15 min | Potency, µM (highest dose often 114 µM), usual class: inhibitors | hit rate 0.35% among 390,000 | AID 588795; further: nearly all actives have a fitted effect of over 65% in size
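With each library titrated from low to high concentration, compounds met 10 nM FEN1 for 15 min at room temperature before 50 nM substrate was added; readings at 0 and 15 min fed four-parameter Hill curve fits.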
Pol eta inh-1 = blocks human DNA polymerase eta activity; hit rate 1.2% among 390,000; recombinant Pol eta, fluorescent DNA replication assay; AID 588591; Potency, µM (series often up to 114 µM), actives largely listed as inhibitors
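Pol eta at 10 nM preincubated with compounds 15 min at room temperature; reaction started with fluorescent substrate (50 nM final) and read kinetically at 0 and 10 min.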
WRN helicase inh = WRN helicase (human) inhibition; WRN helicase unwinding, fluorescent forked duplex, kinetic; Potency, µM (titrated, usually from 114 µM), hits mostly inhibitors; hit rate 0.46% among 360,000; further: nearly all actives have a fitted effect of over 55% in size
Target sequence (Q14191 whole entry, looked up): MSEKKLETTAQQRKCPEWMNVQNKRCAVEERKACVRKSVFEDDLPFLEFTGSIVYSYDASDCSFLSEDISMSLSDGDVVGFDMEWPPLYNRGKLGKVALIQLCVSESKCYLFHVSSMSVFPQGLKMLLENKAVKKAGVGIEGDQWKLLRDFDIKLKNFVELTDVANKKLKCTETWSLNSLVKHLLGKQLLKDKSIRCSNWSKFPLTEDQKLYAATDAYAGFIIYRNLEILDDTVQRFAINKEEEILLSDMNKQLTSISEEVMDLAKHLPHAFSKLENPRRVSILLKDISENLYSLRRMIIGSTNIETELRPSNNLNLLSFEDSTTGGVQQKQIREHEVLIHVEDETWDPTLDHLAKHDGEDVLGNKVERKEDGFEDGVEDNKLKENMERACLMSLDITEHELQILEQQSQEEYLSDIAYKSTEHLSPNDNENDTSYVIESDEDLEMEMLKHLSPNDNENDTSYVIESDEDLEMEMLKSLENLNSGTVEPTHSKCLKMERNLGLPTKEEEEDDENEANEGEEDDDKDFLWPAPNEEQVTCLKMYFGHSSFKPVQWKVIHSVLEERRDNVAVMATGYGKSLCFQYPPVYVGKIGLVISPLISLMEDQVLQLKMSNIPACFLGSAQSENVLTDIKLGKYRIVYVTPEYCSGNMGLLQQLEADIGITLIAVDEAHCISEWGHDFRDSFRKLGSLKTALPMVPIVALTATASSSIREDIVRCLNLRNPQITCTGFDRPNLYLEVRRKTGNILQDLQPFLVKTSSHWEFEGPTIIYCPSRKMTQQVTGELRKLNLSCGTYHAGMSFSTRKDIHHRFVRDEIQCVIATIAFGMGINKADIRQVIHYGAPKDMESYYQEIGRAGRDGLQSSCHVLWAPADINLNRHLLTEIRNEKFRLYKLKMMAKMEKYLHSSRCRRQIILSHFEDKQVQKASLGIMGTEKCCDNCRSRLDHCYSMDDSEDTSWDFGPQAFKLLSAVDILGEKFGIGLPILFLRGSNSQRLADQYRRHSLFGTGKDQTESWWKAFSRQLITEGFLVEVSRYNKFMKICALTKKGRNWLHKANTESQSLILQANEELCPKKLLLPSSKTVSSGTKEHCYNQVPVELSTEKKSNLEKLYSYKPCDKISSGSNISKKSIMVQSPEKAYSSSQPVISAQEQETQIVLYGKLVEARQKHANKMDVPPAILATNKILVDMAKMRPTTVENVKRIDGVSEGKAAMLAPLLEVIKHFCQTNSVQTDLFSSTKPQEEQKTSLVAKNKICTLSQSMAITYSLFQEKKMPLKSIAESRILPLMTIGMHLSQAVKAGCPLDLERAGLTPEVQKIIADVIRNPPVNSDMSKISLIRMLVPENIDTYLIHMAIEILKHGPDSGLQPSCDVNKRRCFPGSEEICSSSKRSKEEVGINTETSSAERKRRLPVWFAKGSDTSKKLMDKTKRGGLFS
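WRN at 20 nM final was preincubated with compound for 15 min at room temperature; reaction started with 100 nM forked duplex oligonucleotide carrying fluorophore and quencher plus 2 mM ATP (final). Unwinding followed kinetically by red fluorescence (ex 525/em 598 nm).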
TbPGK inh = blocks T. brucei phosphoglycerate kinase; shares compounds with Pol kappa inh-1; Potency, µM (doses to about 57.5 µM), hits mostly inhibitors; TbPGK coupled GAPDH assay, Kinase-Glo luminescence; hit rate 79% among 500; AID 686980; further: nearly all actives have a fitted effect of over 65% in size
Pol iota confirm = Confirm cherry-picked inhibitors of human polymerase iota. shares compounds with Pol kappa inh-1. Pol iota primer extension, TAMRA/BHQ fluorescence. Potency, µM, most hits filed as inhibitors. hit rate 77% among 1,500
Pol kappa inh-2 = confirmation of human DNA polymerase kappa inhibitors | shares compounds with Pol eta inh-1 | purified Pol-kappa, fluorescent strand-displacement substrate | Potency, µM, usual class: inhibitors | hit rate 76% among 920 | AID 720501
Pol eta inh-2 = confirmation of human DNA polymerase eta inhibitors. Pol eta primer extension, TAMRA/BHQ fluorescence, 10 min. Potency, µM, actives largely listed as inhibitors. hit rate 64% among 2,600. shares compounds with Pol eta inh-1. AID 720502
Large screens that a line does not name were inactive (follow-up assays come after a bar, where shown). Hits are enriched below; roughly 2.4% of the tested compounds scored in any of these assays. The call rests on the fitted dose curve; in most records, active means well fitted curve in the direction sought with a large enough effect; inconclusive means small, poorly fitted or top-dose-only effect, or another doubt; inactive means no such curve, though single readings can be large; an effect the other way counts as inactive or inconclusive.

COc1ccc(NC(=O)C2=C(C)Nc3nc(SCc4ccccc4C)nn3C2c2cc(OC)c(O)c(OC)c2)cc1 (centres undefined)	Pol iota inh 28µM, Pol beta inh 8.9µM, Pol eta inh-1 inconclusive (no result: WRN helicase inh) | Pol iota confirm inconclusive | Pol kappa inh-2 inconclusive
COc1ccc(NC(=O)Cn2nnc(C(=O)NCc3ccccc3Cl)c2N)cc1Cl	Pol iota inh inconclusive (no result: WRN helicase inh)
O=C(O)C1=C(C(=O)O)C2C=CC1C2	Pol iota inh inconclusive, Pol kappa inh-1 inconclusive, Pol eta inh-1 20µM (no result: Pol beta inh) | TbPGK inh 10µM | Pol kappa inh-2 24 | Pol eta inh-2 inconclusive
COc1cccc(/C=N/NC(=O)c2cc3cc([N+](=O)[O-])ccc3s2)c1O	Pol iota inh 14µM, Pol beta inh 3.5µM, FEN1 inh 50µM, Pol eta inh-1 3.5µM, WRN helicase inh 35µM | TbPGK inh 2.9µM | Pol eta inh-2 48
Cc1ccc(CC(=O)Nc2ncc([N+](=O)[O-])s2)cc1	none
COc1cc2c(cc1OC)C(c1ccccc1)=NCC2	none
NS(=O)(=O)c1cc2c(cc1Cl)N[C@@H]([C@@H]1C[C@@H]3C=C[C@H]1C3)NS2(=O)=O	none (no result: Pol iota inh, Pol beta inh, FEN1 inh, Pol eta inh-1, WRN helicase inh)
CCOC(=O)c1c(C)[nH]c(C)c1S(=O)(=O)N1CCC(C(=O)Nc2cc(Cl)ccc2OC)CC1	Pol iota inh inconclusive (no result: WRN helicase inh)
C=C(C)C(=O)Oc1ccc(N=Nc2ccc(C)cc2)ccc1=O	Pol iota inh inconclusive, Pol kappa inh-1 50.1µM, FEN1 inh inconclusive, Pol eta inh-1 3.55µM, WRN helicase inh 39.8µM (no result: Pol beta inh) | TbPGK inh 1.46µM | Pol iota confirm 23.8 | Pol kappa inh-2 10.6 | Pol eta inh-2 19
c1cc2c3c(c1)CCCN3CCC2	none (no result: Pol beta inh, Pol eta inh-1, WRN helicase inh)
Cc1nn(C(C)C(=O)NC2C(=O)N3C(C(=O)O)=C(CSc4nnnn4C)CSC23)cc1Cl (centres undefined)	Pol iota inh 15.8µM, Pol beta inh 25.1µM, Pol kappa inh-1 inconclusive, Pol eta inh-1 20µM | TbPGK inh inactive | Pol eta inh-2 inconclusive
Cc1cc(C=O)c(C)n1-c1cc(C(=O)O)cc(C(=O)O)c1	Pol iota inh 25µM, Pol beta inh 7.9µM, Pol kappa inh-1 50µM, FEN1 inh inconclusive, Pol eta inh-1 4µM | TbPGK inh inconclusive | Pol iota confirm 17 | Pol eta inh-2 5.4
CCOc1ccc(NC(=O)/C=C\C(=O)N(c2ccc(C(C)C)cc2)C(C(=O)NCc2ccco2)c2ccc(F)cc2)cc1 (centres undefined)	none (no result: WRN helicase inh)
Cc1cnc(C(=O)OCc2nc3ccsc3c(=O)[nH]2)cn1	Pol iota inh 16µM, Pol kappa inh-1 79µM, FEN1 inh inconclusive, Pol eta inh-1 10µM, WRN helicase inh 50µM (no result: Pol beta inh) | Pol iota confirm 27 | Pol eta inh-2 21
COc1cc(NS(=O)(=O)c2ccc(Nc3nc(-c4ccccn4)cs3)cc2)nc(OC)n1	WRN helicase inh inconclusive
COC(=O)CCN(Cc1ccco1)S(=O)(=O)c1ccc(F)cc1Br	none (no result: Pol beta inh, Pol eta inh-1, WRN helicase inh)
